Results: PubChem BioAssay (NCI)
Compounds without any hit were thinned out: in the full panel of roughly 83,000, 20% have a hit.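 48-hour exposure, single concentration, 96-well plates; percent growth endpoint where 0 means no net growth. Active: below 10.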 A number with no mark means an inactive call. Activity calls are given as the source filed them.

Test system: SF-268 CNS
Test: NCI-60 one-dose screen, 48 h (100 = growth as untreated, 0 = no growth, -100 = all killed)
Settings: 10 µM

| Compound | growth |
| --- | --- |
| O=C(Nc1ccc(I)cc1F)c1cc(-c2ccc(F)cc2F)ccc1O | 8.16% (active) |
| COc1cccc(/C=C2\N=C(C)N(CCc3ccc(S(N)(=O)=O)cc3)C2=O)c1 | 101% |
| CC1=C2C(=C[C@@](C)(COCOCCCl)[C@@H]2O)C(=O)[C@](C)(O)C12CC2 | -9.66% (active) |
| Nc1n[nH]c2cccc(C#Cc3cccc(NC(=O)Nc4cc(C(F)(F)F)cc(C(F)(F)F)c4)c3)c12 | -2.88% (active) |
| O=C(N=Nc1c(O)[nH]c2ccc(Br)cc12)c1ccc2nc(-c3ccccc3)[nH]c2c1 | -53.3% (active) |
| COc1cccc(-c2ccc(/C=N/NC(=O)c3[nH]c4ccc(Br)cc4c3-c3ccccc3)o2)c1 | 33.5% |
| COc1cc2c(cc1OC)CN(CCCCOc1cc(O)c3c(=O)cc(-c4ccccc4)oc3c1)CC2 | 65.9% |
| COc1ccc(CCN2C(=O)/C(=C/c3csc(C#N)n3)SC2=S)cc1 | 33.2% |
| N#Cc1c(NC(=O)c2ccc(C(O)(C(F)(F)F)C(F)(F)F)cc2)sc2c1CCC(=O)C2 | -9.56% (active) |
| Cn1cc(-c2cc(N)n3nc(-c4c[nH]c5ccc(Br)cc45)cc3n2)c2cc(Br)cnc21 | -22.5% (active) |
| COc1ccccc1[C@H]1C(C(=O)c2ccc(Cl)cc2)C2(N[C@@H]1c1ccccc1)C(=O)Nc1ccccc12 (stereo partly drawn) | 10.2% |
| CC(=O)Nc1ccc(-c2cn(-c3cccc(C(=O)Nc4cc(C(F)(F)F)cc(C(F)(F)F)c4)c3)nn2)cn1 | -7.7% (active) |
| CCCCCCCCCCCCCCCCCCCC(=O)NCCc1c[nH]c2ccc(OC(=O)CCCC(=O)OCCOOCCOOCCOOCCOOCCOOCCOOCCOOCCOOCCOOCCOOCCOOCCOC)cc12 | 16.7% |
| O=C1Nc2ccc(Cl)cc2/C1=C/c1cccc(OCc2ccccn2)c1 | 4.23% (active) |
| CN1CCN(Cc2ccc(C(=O)Nc3cccc(Nc4ccc5cc(O)ccc5n4)c3)cc2C(F)(F)F)CC1 | -26% (active) |
| O=C(O)CCCCCCCCCCN1C(=O)/C(=C/c2cnc(-c3ccc(Cl)cc3)s2)SC1=S | 49.4% |
| COc1ccc(NC(=O)Nc2ccc(OCC(=O)N=Nc3c(O)[nH]c4ccc([N+](=O)[O-])cc34)cc2)cc1 | 63.7% |

| Compound | growth |
| --- | --- |
| C/C(=C\CC/C=C(\C)CC/C=C(\C)CC[C@@H](O)C(C)(C)O)CC/C=C(\C)CC[C@@H](O)C(C)(C)O | 57.5% |
| CCOC(=O)C1NN(c2ccc(S(N)(=O)=O)cc2)c2nc3nc(-c4cccs4)cc(-c4cccs4)c3c(=O)n21 (stereo not drawn) | 75% |
| CN(CCF)c1ccc(/C=C/C(=O)c2ccc(N)cc2O)cc1 | 93.7% |
| C=C1CCC2C3(C)COC(c4c(F)cccc4F)OC3CCC2(C)C1CC(O)C1=CCOC1=O (stereo not drawn) | 98.5% |
| O=C(Nc1cccc(-c2cn(-c3ccc4oc(=O)ccc4c3)nn2)c1)Nc1cc(C(F)(F)F)cc(C(F)(F)F)c1 | 62.2% |
| CN1CCCN(Cc2ccc(C(=O)Nc3cccc(Nc4ccc5cc(O)ccc5n4)c3)cc2C(F)(F)F)CC1 | 62.5% |
| N#Cc1c(NC(=O)c2ccc(C(F)(F)F)cc2C(F)(F)F)sc2c1CCC(=O)C2 | 27.1% |
| O=C(c1ccc(O)cc1)C1[C@H](c2ccccc2Br)[C@@H](c2ccccc2)NC12C(=O)Nc1ccc(Br)cc12 (stereo partly drawn) | 40% |
| COc1ccc(N2N=C(c3ccc4c(c3)OCCO4)CC2c2cccc(NC(=O)CCCNS(=O)(=O)c3ccc(F)cc3)c2)cc1 (stereo not drawn) | 56.2% |
| C=C1CCC2C3(C)COC(c4ccccc4F)OC3CCC2(C)C1C/C=C1/C(=O)OCC1O (stereo not drawn) | 58% |
| O=C(Nc1nc2ccc([N+](=O)[O-])cc2s1)Nc1ccccc1I | 22% |
| COc1ccc(-c2ccc(/C=N/NC(=O)c3[nH]c4ccc(Br)cc4c3-c3ccccc3)s2)cc1 | 60% |
| Brc1ccc(/C=N/Nc2ncnc3sc4c(c23)CCN(Cc2ccccc2)C4)cc1 | 74.2% |
| CC(=O)Nc1ccc(-n2cnc3cc(-c4ccc(O)cc4)ccc32)cc1C | 53.1% |
| O=C(c1ccc(O)cc1)C1[C@H](c2ccc(Br)cc2)[C@@H](c2ccccc2)NC12C(=O)Nc1ccccc12 (stereo partly drawn) | 35.5% |
| Nc1nnc(-c2c[nH]c3ccc(F)cc23)c(-c2c[nH]c3ncccc23)n1 | 80.2% |
